Records with an inconclusive call do not appear. Entries that show only a call come without a potency. A number with no mark means an inactive call. Active and inactive are the calls of the source. Calls follow the shape of the dose curve; as a rule, active = well fitted curve in the direction sought with a large enough effect; inconclusive = small, poorly fitted or top-dose-only effect, or another doubt; inactive = no such curve, though single readings can be large; an effect the other way counts as inactive or inconclusive.
assay: Primary qHTS for inhibitors of nuclear receptor binding SET domain protein 2 (NSD2) in an isogenic RCH-ACV NSD2 p.E1099K mutant (9B) (AID 1645876); settings: RCH-ACV NSD2 E1099K (9B) viability, CellTiter-Glo, 72 h; series mostly up to 44.9 µM
Also: nearly all actives have a fitted effect of over 70% in size.
Potency is read from the fitted curve at half-maximal effect.

SMILES	Potency	activity change, negative = viability loss
Nc1ccc(C(=O)OCC(O)CO)cc1 (stereo not drawn)	inactive	–
O=C(O)CCCC[P+](c1ccccc1)(c1ccccc1)c1ccccc1	inactive	–
CC(C)(Oc1ccc(Cl)cc1)C(=O)OCCCOC(=O)C(C)(C)Oc1ccc(Cl)cc1	inactive	–
CC(=O)Nc1ccc(S(=O)(=O)Nc2cc(C)on2)cc1	inactive	–
CO[C@@H]1[C@@H](OC)[C@H](C)[C@@](O)(CC(=O)O)O[C@H]1[C@H](C)[C@H]1O[C@@]2(CC[C@@](C)([C@H]3CC[C@@](C)([C@@H]4O[C@@H]([C@H]5O[C@](C)(O)[C@H](C)C[C@@H]5C)C[C@@H]4OC4C[C@H](OC)[C@@H](OC)[C@H](C)O4)O3)O2)C[C@H](O)[C@H]1C (stereo partly drawn)	596 nM (active)	–
O=C(Oc1ccccc1)c1cccc(C(=O)Oc2ccccc2)c1	inactive	–
CC(=O)O[C@@H]1CC2C3CCc4cc(OC(=O)c5ccccc5)ccc4C3CCC2(C)[C@H]1OC(C)=O (stereo partly drawn)	inactive	–
O=C(O)Cn1cnnn1	inactive	–
CN=C(N)NC(=O)Nc1c(C)cccc1C	inactive	–
CN1N=C(C(N)=O)CCC1=O	inactive	–
C=CCOc1cc(Cl)ccc1C(=O)NCCN(CC)CC	inactive	–
Cc1ccccc1C(=O)N1CC/C(=N\OS(=O)(=O)O)c2ccc(Cl)cc21	inactive	–
Nc1ccc(O)cc1	inactive	–
CCS(=O)(=O)c1ccc(OC)c(C(=O)OC)c1	inactive	–
O=C1c2ccccc2CCc2ccccc21	inactive	–
C#Cc1ccc(-c2ccccc2F)cc1	inactive	–
COCCc1ccccn1	inactive	–
OCCCc1ccccc1	inactive	–
O=C(O)c1[nH]n(-c2ccc(S(=O)(=O)O)cc2)c(=O)c1N=Nc1ccc(S(=O)(=O)O)cc1	inactive	–
CCCCCCCCCCCCCC[N+](C)(C)C	237 nM (active)	–

SMILES	Potency	activity change, negative = viability loss
CCCCC(O)/C=C(C)/C=C/C=C/C(=O)N1CCCC1=O (stereo not drawn)	inactive	–
C=C(C)C(=O)OCC(O)CO (stereo not drawn)	inactive	–
CN(C)CCCOC1(Cc2ccccc2)CCCCCC1	inactive	–
O=C(CCCl)NCCc1ccccc1	inactive	–
CCOc1ncc(F)c(=O)[nH]1	inactive	–
COc1cc(NS(=O)(=O)c2ccc(N)cc2)nc(C)n1	inactive	–
Cc1cccc(OCC(O)CNC(C)(C)C)c1C (stereo not drawn)	inactive	–
O=C1CC[C@H](C(=O)N2CCCCC2)N1	inactive	–
Cc1cc(=O)oc2cc(O[C@@H]3SC[C@@H](O)[C@H](O)[C@H]3O)ccc12	inactive	–
CN1Cc2cc(C(=O)N3CCC(C4CCNCC4)CC3)ccc2N[C@@H](CC(=O)O)C1=O	inactive	–
COc1ccc(CCC(C)=O)cc1	inactive	–
CC(=O)OC[C@H]1O[C@@H](OC(C)=O)[C@H](OC(C)=O)[C@@H]1OC(C)=O	inactive	–
CN(C)CCN(Cc1ccsc1)c1ccccn1	inactive	–
CCN1CCCC1CN (stereo not drawn)	inactive	–
CCCC(=O)O[C@]1(C(=O)CC)CC[C@H]2[C@@H]3CCC4=CC(=O)CC[C@]4(C)[C@H]3[C@@H](O)C[C@@]21C	inactive	–
OCc1c[nH]c2ccccc12	24300 nM (active)	–
NCC[C@H](O)C(=O)N[C@@H]1C[C@H](N)[C@@H](O[C@H]2O[C@H](CN)[C@@H](O)[C@H](O)[C@@H]2O)[C@H](O)[C@@H]1O[C@H]1O[C@H](CO)[C@@H](O)[C@H](N)[C@@H]1O	–	7.89% [at 0.588 µM]
O=C1CC2(CCCC2)CC(=O)N1	inactive	–
CCC(C(=O)NC(=O)NC(C)=O)c1ccccc1 (stereo not drawn)	inactive	–

assay: Primary qHTS for inhibitors of nuclear receptor binding SET domain protein 2 (NSD2) in an RCH-ACV wild type WT cells (2C) (AID 1645877); settings: RCH-ACV (leukaemia line) NSD2 WT (2C) viability, CellTiter-Glo, 72 h; series mostly up to 44.9 µM

SMILES	Potency	activity change, negative = cell killing
Nc1ccc(C(=O)OCC(O)CO)cc1 (stereo not drawn)	inactive	–
O=C(O)CCCC[P+](c1ccccc1)(c1ccccc1)c1ccccc1	inactive	–
CC(C)(Oc1ccc(Cl)cc1)C(=O)OCCCOC(=O)C(C)(C)Oc1ccc(Cl)cc1	inactive	–
CC(=O)Nc1ccc(S(=O)(=O)Nc2cc(C)on2)cc1	inactive	–
CO[C@@H]1[C@@H](OC)[C@H](C)[C@@](O)(CC(=O)O)O[C@H]1[C@H](C)[C@H]1O[C@@]2(CC[C@@](C)([C@H]3CC[C@@](C)([C@@H]4O[C@@H]([C@H]5O[C@](C)(O)[C@H](C)C[C@@H]5C)C[C@@H]4OC4C[C@H](OC)[C@@H](OC)[C@H](C)O4)O3)O2)C[C@H](O)[C@H]1C (stereo partly drawn)	531 nM (active)	–
O=C(Oc1ccccc1)c1cccc(C(=O)Oc2ccccc2)c1	inactive	–
CC(=O)O[C@@H]1CC2C3CCc4cc(OC(=O)c5ccccc5)ccc4C3CCC2(C)[C@H]1OC(C)=O (stereo partly drawn)	inactive	–
O=C(O)Cn1cnnn1	inactive	–
CN=C(N)NC(=O)Nc1c(C)cccc1C	inactive	–
CN1N=C(C(N)=O)CCC1=O	inactive	–
C=CCOc1cc(Cl)ccc1C(=O)NCCN(CC)CC	inactive	–
Cc1ccccc1C(=O)N1CC/C(=N\OS(=O)(=O)O)c2ccc(Cl)cc21	inactive	–
Nc1ccc(O)cc1	inactive	–
CCS(=O)(=O)c1ccc(OC)c(C(=O)OC)c1	inactive	–
O=C1c2ccccc2CCc2ccccc21	inactive	–
C#Cc1ccc(-c2ccccc2F)cc1	inactive	–
COCCc1ccccn1	inactive	–
OCCCc1ccccc1	inactive	–
O=C(O)c1[nH]n(-c2ccc(S(=O)(=O)O)cc2)c(=O)c1N=Nc1ccc(S(=O)(=O)O)cc1	inactive	–
CCCCCCCCCCCCCC[N+](C)(C)C	266 nM (active)	–

SMILES	Potency	activity change, negative = cell killing
CCCCC(O)/C=C(C)/C=C/C=C/C(=O)N1CCCC1=O (stereo not drawn)	inactive	–
C=C(C)C(=O)OCC(O)CO (stereo not drawn)	inactive	–
CN(C)CCCOC1(Cc2ccccc2)CCCCCC1	inactive	–
O=C(CCCl)NCCc1ccccc1	inactive	–
CCOc1ncc(F)c(=O)[nH]1	inactive	–
COc1cc(NS(=O)(=O)c2ccc(N)cc2)nc(C)n1	inactive	–
Cc1cccc(OCC(O)CNC(C)(C)C)c1C (stereo not drawn)	inactive	–
O=C1CC[C@H](C(=O)N2CCCCC2)N1	inactive	–
Cc1cc(=O)oc2cc(O[C@@H]3SC[C@@H](O)[C@H](O)[C@H]3O)ccc12	inactive	–
CN1Cc2cc(C(=O)N3CCC(C4CCNCC4)CC3)ccc2N[C@@H](CC(=O)O)C1=O	inactive	–
COc1ccc(CCC(C)=O)cc1	inactive	–
CC(=O)OC[C@H]1O[C@@H](OC(C)=O)[C@H](OC(C)=O)[C@@H]1OC(C)=O	inactive	–
CN(C)CCN(Cc1ccsc1)c1ccccn1	inactive	–
CCN1CCCC1CN (stereo not drawn)	inactive	–
CCCC(=O)O[C@]1(C(=O)CC)CC[C@H]2[C@@H]3CCC4=CC(=O)CC[C@]4(C)[C@H]3[C@@H](O)C[C@@]21C	inactive	–
OCc1c[nH]c2ccccc12	24300 nM (active)	–
NCC[C@H](O)C(=O)N[C@@H]1C[C@H](N)[C@@H](O[C@H]2O[C@H](CN)[C@@H](O)[C@H](O)[C@@H]2O)[C@H](O)[C@@H]1O[C@H]1O[C@H](CO)[C@@H](O)[C@H](N)[C@@H]1O	–	-24.5% [at 0.588 µM]
O=C1CC2(CCCC2)CC(=O)N1	inactive	–
CCC(C(=O)NC(=O)NC(C)=O)c1ccccc1 (stereo not drawn)	inactive	–
